Screening results (PubChem)
EWS-Fli block: inhibitors of EWS/Fli oncoprotein transcriptional activity | 0.67% of 350,000 active | A673 NR0B1-luciferase reporter, viability-normalised | inhibition, % at 12.6 µM;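 active = mean inhibition of at least 50% after viability correction, with every replicate also passing that limit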;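 note: firefly luciferase signal divided by Alamar Blue viability fluorescence both relative to DMSO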
esBAF inh: SWI/SNF esBAF complex inhibition. mouse ES cells, Bmi1-luciferase knock-in reporter, 24 h; 100% = twice the neutral-well signal. AID 602393. reporter increase, % at 12.5 µM. 2% of 350,000 active; in the data active = activation above about 40%;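 note: 0% = median of the plate's neutral control wells and 100% = double that signal; a rise in the Bmi1 reporter signal indicates esBAF inhibition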
Wnt bcat act: Wnt/beta-catenin pathway activation; Wnt/beta-catenin reporter cell assay, activator, plate reader; activation, % at 9.35 µM; 1.2% of 300,000 active; AID 743398; in the data active = activation above about 30%, passing the limit was not always enough;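 note: 0% = neutral control wells and 100% = positive control wells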
PAX8 inh HTS: lowers PAX8-driven luciferase in RMG-I cells; inhibition, % at 12.6 µM; RMG-I TPO-luciferase reporter, SteadyGlo, 24 h; AID 652154; 1.2% of 360,000 active;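 active = mean replicate inhibition at least 60% with every replicate also reaching 60%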;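 note: luciferase light reporting Pax8 driven TPO promoter activity; plate controls were median of neutral control wells for no effect and mitoxantrone controls for full effect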
TRPM1 prom inh: reduces MITF-dependent TRPM1 promoter luciferase signal. SK-MEL-5 TRPM1 promoter luciferase, 24 h. inhibition, % at 12.5 µM. 0.83% of 330,000 active. AID 488899;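 active = mean inhibition across replicates of 60% or more, whatever share of single replicates reaches that level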
MITF TRPM1 HTS: MITF TRPM1 promoter activation in melanoma cells; SK-MEL-5 TRPM1-promoter luciferase, 24 h; % of positive control, neutral wells = 0; activation, % at 12.5 µM; 0.75% of 300,000 active;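 active = mean activation of at least 80% with every replicate also reaching 80%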;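 note: 0% = neutral control wells and 100% = parthenolide positive control wells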
Numbers without * were called inactive; nt = no result shown. Shown are actives, neighbours in structure and some others; about 4% of the full set was active somewhere.

SMILES | EWS-Fli block | esBAF inh | Wnt bcat act | PAX8 inh HTS | TRPM1 prom inh | MITF TRPM1 HTS
Cc1ccc(SCc2cc(=O)[nH]c(Nc3nc(C)c4cccc(C)c4n3)n2)cc1 | nt | -1.2 | nt | nt | -1.0 | 2.2
C[C@@H]1CCCCO[C@@H](CN(C)C(=O)Nc2ccc3c(c2)OCO3)[C@@H](C)CN([C@H](C)CO)C(=O)c2cc(NC(=O)Cc3ccccc3)ccc2O1 | -5.6 | -10.7 | nt | -9.3 | nt | nt
O=C(Nc1ccccc1N1CCCC1)c1ccc([N+](=O)[O-])o1 | 28.4 | -0.4 | 1.2 | 76.7* | 53.6 | -52.7
O=C(NCc1nnnn1-c1ccc(F)cc1)c1ccc2ccccc2c1 | 13.1 | -12.2 | 2.9 | 3.7 | nt | nt
CC(=O)Nc1cccc(-c2csc(C(O)c3ccccc3)n2)c1 (stereo not drawn) | -27.1 | 48.9* | -0.8 | -8.8 | nt | nt
O=C(NC(=S)Nc1nc2c(s1)CCCC2)c1ccccc1 | -11.1 | nt | 26.6 | -42.7 | -29.6 | 32.4
CC(C)c1cccc(NC(=O)C[C@H]2CC[C@H]3[C@@H](COc4ccc(NC(=O)NCc5ccccc5)cc4C(=O)N3C)O2)c1 | 1.5 | 19.1 | nt | 63.5* | nt | nt
COc1ccc(NC(=O)CN(C)C(=O)CNC(=O)c2sc3ccccc3c2Cl)cc1 | -68.1 | 51.0* | 2.1 | -150.3 | -100.9 | 93.4*
Cc1scc(C(=O)N/N=C/c2ccc(OC(C)C)cc2)c1C | nt | 46.5* | nt | nt | -46.2 | 53.1
CCCN1C(=O)c2ccc(C(=O)Nc3cc(C)ccc3O)cc2C1=O | -47.8 | 30.4 | 5.9 | -140.9 | -59.4 | nt
CC(=O)Nc1cc2nn(-c3ccccc3)nc2cc1Cl | nt | nt | 55.1* | -155.6 | -26.0 | 29.8
S=c1[nH]nc(-c2ccncc2)n1/N=C/c1cn(-c2ccccc2)nc1-c1ccc(Cl)cc1 | 4.2 | nt | 47.8* | -7.8 | nt | nt
CC(C)(C)NC(=O)C(c1ccc(C#N)cc1)n1c(=O)c(-c2cc3ccccc3[nH]2)nc2ccccc21 (stereo not drawn) | 17.3 | nt | -3.8 | 65.3* | nt | nt
O=C(c1ccccn1)N1CC2(C1)[C@@H](c1ccccc1)[C@@H](CO)N2C(=O)CC1CC1 | 1.1 | nt | nt | 1.1 | nt | nt
O=C(C[C@@H]1CC[C@@H]2[C@H](COC[C@@H](O)CN2C(=O)Nc2ccc(Cl)c(Cl)c2)O1)NCc1ccc(Cl)cc1 | 0.3 | 16.9 | nt | 95.6* | nt | nt
CCN1CCN(CCCNC(=O)c2ccc3c(Cl)c4c(nc3c2)CCCC4)CC1 | 7.1 | 8.7 | -4.2 | 9.3 | 91.6* | -91.0
COc1ccccc1N=C(C)C1=C(O)CSC1=O | nt | 3.6 | 0.9 | nt | -1.7 | 1.6
Cc1cccc(C(=O)O/N=C(\N)c2ccccn2)c1 | 76.8* | -73.2 | -4.1 | 84.3* | 35.2 | -32.8
C[C@H]1CN([C@@H](C)CO)C(=O)c2c(c3ccccc3n2C)-c2ccccc2CO[C@H]1CN(C)S(=O)(=O)c1cn(C)cn1 | -6.8 | -9.4 | nt | -9.8 | nt | nt
C=CCOc1c(Br)cc(/C=N/Nc2ccc(C(=O)O)cc2)cc1OCC | -36.3 | nt | 10.1 | -137.5 | -104.3 | 104.9*
Cc1[nH]c2c(ccc3cccnc32)c1C | -40.1 | nt | 7.8 | -55.5 | -11.2 | nt
C[C@H]1CN([C@@H](C)CO)C(=O)c2cccc(NC(=O)C3CC3)c2O[C@@H]1CN(C)C(=O)Nc1ccc(F)cc1 | -4.9 | 1.6 | nt | -19.8 | nt | nt
N#C[C@H]1[C@@H](c2ccc(-c3cccc(F)c3)cc2)[C@@H](CO)N1C(=O)NC1CCCCC1 | nt | nt | nt | 68.3* | nt | nt
N#C[C@H]1[C@@H](c2ccccc2C2=CCCC2)[C@@H](CO)N1S(=O)(=O)c1ccccc1 | 6.0 | nt | nt | nt | nt | nt
C[C@@H]1CN([C@@H](C)CO)C(=O)Cc2cc(NS(=O)(=O)c3ccc(F)cc3)ccc2O[C@H]1CN(C)C(=O)Nc1ccccc1 | -5.8 | 2.1 | nt | nt | nt | nt
C[C@@H]1CN([C@H](C)CO)C(=O)Cc2cc(N(C)C)ccc2O[C@H]1CN(C)Cc1ccc(Oc2ccccc2)cc1 | -13.7 | -0.9 | nt | -49.4 | nt | nt
Cc1ccc(NC(=O)CNC(=O)c2ccco2)cc1 | -41.8 | 42.2* | 13.4 | -70.1 | -42.7 | 45.3
COc1ccc(NC(=O)Cc2ccc(Cl)c(Cl)c2)cn1 | -0.9 | nt | 2.0 | -6.9 | 5.1 | -3.0
CC(=O)Nc1ccc(-c2ccnc3c2CC(C)(C(=O)NC(C)C)O3)cc1 (stereo not drawn) | -5.9 | -0.9 | 41.1* | -18.7 | nt | nt
Cc1coc2c1C(=O)C(=O)c1c-2ccc2c(C)cccc12 | nt | -17.3 | nt | nt | nt | -97.7
